Results reported in PubChem BioAssay AID720597 (Broad Institute, 2013).
Potency and affinity values are given separately. Unmarked numbers belong to inactive results.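 The calls were made as follows: active = fitted half-maximal dose no more than twice the top valid tested dose, for compounds that lower signal; inconclusive = fit invalid, or curve flat with activity between -70 and -30; inactive = potency past limit, curve flat within ±30, or signal increasing.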

Each compound was assayed against NAD-dependent protein deacylase sirtuin-5, mitochondrial (Homo sapiens) (UniProt Q9NXA8) (assay: blockers of sirtuin-5 peptide desuccinylation – biochemical, fluorescence imaging, cherry-pick, set 6, dose response (AID 720597;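 also: lower AMC signal can also come from blocking the trypsin step; 0% = median of neutral control wells and -100% = median of positive control wells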)). Conditions: Purified SirT5, succinyl-peptide-AMC/trypsin fluorescence; series mostly up to 15 µM; activity change, negative = inhibition: at the top concentration.
NAD-dependent protein deacylase sirtuin-5, mitochondrial (Homo sapiens), sequence (Q9NXA8 whole entry, looked up): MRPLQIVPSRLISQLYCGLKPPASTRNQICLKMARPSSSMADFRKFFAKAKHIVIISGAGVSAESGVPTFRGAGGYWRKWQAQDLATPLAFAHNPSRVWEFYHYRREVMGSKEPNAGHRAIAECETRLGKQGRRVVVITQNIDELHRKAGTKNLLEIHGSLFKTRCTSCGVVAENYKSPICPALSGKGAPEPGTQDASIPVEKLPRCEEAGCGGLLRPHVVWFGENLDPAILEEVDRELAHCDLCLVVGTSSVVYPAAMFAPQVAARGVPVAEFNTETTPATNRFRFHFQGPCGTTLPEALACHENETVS

SMILES | activity change, negative = inhibition [%]
Cc1ccc(S(=O)(=O)N(C)C[C@H]2OCCCC[C@@H](C)Oc3ccc(NS(=O)(=O)c4ccccc4)cc3C(=O)N([C@@H](C)CO)C[C@@H]2C)cc1 | -8.6
CNC[C@H]1Oc2c(NC(=O)c3ccc(-c4nccs4)cc3)cccc2C(=O)N([C@H](C)CO)C[C@H]1C | -12.1
Cc1ccc(S(=O)(=O)N(C)C[C@@H]2OCCCC[C@H](C)Oc3ccc(NS(=O)(=O)c4ccc(F)cc4)cc3C(=O)N([C@H](C)CO)C[C@H]2C)cc1 | -26.5
CC(C)CC#Cc1ccc2c(c1)O[C@@H](CN(C)C(=O)c1cccc(F)c1)[C@H](C)CN([C@@H](C)CO)S2(=O)=O | -9.35
C[C@@H]1CN([C@@H](C)CO)C(=O)Cc2cc(NC(=O)Nc3ccccc3)ccc2O[C@H]1CN(C)S(=O)(=O)c1ccc(F)cc1 | -30.5
CCCNC(=O)N1[C@H](CO)[C@H](c2ccccc2)C12CN(C(=O)CC1CC1)C2 | -21.9
C[C@@H]1CN([C@@H](C)CO)C(=O)c2cc(C#CCN(C)C)cnc2O[C@@H]1CN(C)Cc1ccncc1 | -5.47
O=C(c1cnccn1)N1CC(=O)N2[C@@H](CO)[C@H](c3ccc(C#CC4CC4)cc3)[C@@H]2C1 | 22.1
CC(C)CC#Cc1ccc2c(c1)O[C@H](CN(C)C(=O)c1cccc(F)c1)[C@@H](C)CN([C@H](C)CO)S2(=O)=O | -1.6
Cc1ccc(S(=O)(=O)N(C)C[C@H]2OCCCC[C@H](C)Oc3ccc(NS(=O)(=O)c4ccc(F)cc4)cc3C(=O)N([C@H](C)CO)C[C@H]2C)cc1 | -18.5
COc1ccc(S(=O)(=O)N(C)C[C@@H]2OCCCC[C@H](C)Oc3ccc(NS(=O)(=O)c4cccs4)cc3C(=O)N([C@@H](C)CO)C[C@H]2C)cc1 | -24.6
